Assay results: PubChem BioAssay (NCATS)
Where “and” joins values, the source holds several entries; their conditions need not be identical. Equal entries are not always repeated. Results filed as inconclusive are left out. Where a call stands in place of a potency, no number is given. Some compounds were tested as several samples or in several runs, with calls that do not always agree. Calls of active or inactive are those of the source. Calls come from the whole dose curve; as a rule, active = well fitted inhibition curve with a large enough effect; inconclusive = small, poorly fitted or top-dose-only effect; inactive = no such curve, though single readings can be large or run the other way.
Potency is the fitted concentration of half-maximal effect.

Test: Primary qHTS for inhibitors of nuclear receptor binding SET domain protein 2 (NSD2) in an RCH-ACV wild type WT cells (2C) (AID 1645877); note: nearly all actives have a fitted effect of over 70% in size
Settings: RCH-ACV (leukaemia line) NSD2 WT (2C) viability, CellTiter-Glo, 72 h; series mostly up to 44.9 µM
With `COC(=O)[C@@H]1[C@H]2C[C@H]3c4[nH]c5ccccc5c4CCN3C[C@@H]2CC[C@@H]1O` the Potency was “inactive”.
With `Clc1ccc(C(c2ccc(Cl)cc2)n2cc[n+](CC(OCc3ccc(Cl)cc3Cl)c3ccc(Cl)cc3Cl)c2)cc1` (centres undefined) the Potency was 5.25 µM (active).
In the case of `CC(C)NCC(O)COc1cccc2[nH]ccc12` (centres undefined), the Potency is reported as “inactive”.
With `CCN(CC)CCNC(=O)c1ccc(N)cc1` the Potency was “inactive”.
In the case of `CCN1CCC[C@H]1CNC(=O)c1cc(S(N)(=O)=O)ccc1OC`, the Potency is reported as “inactive”.
In the case of `O=C(O)Cc1cccc2ccccc12`, the Potency is reported as “inactive”.
With `N#C[C@H]1C[C@H]2C[C@@H]2N1C(=O)[C@@H](N)C12CC3CC(CC(O)(C3)C1)C2` the Potency was “inactive”.
With `C[N+](C)(C)CCCCCC[N+](C)(C)C` the Potency was “inactive”.
For `Cc1cccc(Nc2nc(-c3ccncc3)cs2)c1`, the Potency was 10.3 µM (active) and 13.2 µM (active).
In the case of `Clc1ccc(Cn2c(CN3CCCC3)nc3ccccc32)cc1`, the Potency is reported as “inactive and 18.6 µM (active)”.
In the case of `CCCCC1C(=O)N(c2ccccc2)N(c2ccccc2)C1=O`, the Potency is reported as “inactive”.
With `CC(C)OC(=O)C(C)(C)Oc1ccc(C(=O)c2ccc(Cl)cc2)cc1` the Potency was “inactive”.
In the case of `CC(=O)c1ccc(S(=O)(=O)NC(=O)NC2CCCCC2)cc1`, the Potency is reported as “inactive”.
In the case of `CN(C)CCC(c1ccccc1)c1ccccn1` (centres undefined), the Potency is reported as “inactive”.
In the case of `CC(=O)CCCCn1c(=O)c2c(ncn2C)n(C)c1=O`, the Potency is reported as “inactive”.
In the case of `c1ccc2c(-c3cnn4cc(-c5ccc(N6CCNCC6)cc5)cnc34)ccnc2c1`, the Potency is reported as 2.09 µM (active).
For `OC[C@@H](O)[C@H](O)[C@H](O)[C@@H](O)CO`, the Potency was “inactive”.
For `O=C1NC(=O)C(c2ccccc2)(c2ccccc2)N1`, the Potency was “inactive”.
In the case of `CC1(C)CCC2=C(O1)c1ccccc1C(=O)C2=O`, the Potency is reported as 9.34 µM (active).
With `CC/C(=C(\c1ccccc1)c1ccc(OCCN(C)C)cc1)c1ccccc1` the Potency was 17.1 µM (active).
In the case of `COc1cc2c(cc1OC)CN(CCc1ccc(NC(=O)c3cc(OC)c(OC)cc3NC(=O)c3cnc4ccccc4c3)cc1)CC2`, the Potency is reported as “inactive”.
For `CC(=O)O[C@]1(C(C)=O)CC[C@H]2[C@@H]3C=C(Cl)C4=CC(=O)[C@@H]5C[C@@H]5[C@]4(C)[C@H]3CC[C@@]21C`, the Potency was “inactive”.
With `COc1cc(Nc2ncc(F)c(Nc3ccc4c(n3)NC(=O)C(C)(C)O4)n2)cc(OC)c1OC` the Potency was 1.03 µM (active) and 5.17 µM (active).
With `CCCNC(=O)NS(=O)(=O)c1ccc(Cl)cc1` the Potency was “inactive”.
In the case of `CCc1ccc(OCc2ccccc2C(=O)Nc2ccc3nc(C)cc(N)c3c2)cc1`, the Potency is reported as 2.95 µM (active).
In the case of `COc1cccc(-c2cc(=O)c3ccccc3o2)c1N`, the Potency is reported as “inactive”.
With `CCOC(=O)C1=C(N)Oc2ccc(Br)cc2C1C(C#N)C(=O)OCC` (centres undefined) the Potency was “inactive”.
In the case of `CN(C[C@@H]1COCCO1)S(=O)(=O)Nc1ccc2ccc3ncc(-c4cnn(C)c4)cc3c(=O)c2c1`, the Potency is reported as 6.49 µM (active).
For `O=C(Nc1ccccc1-c1cn2c(CN3CCNCC3)csc2n1)c1cnc2ccccc2n1`, the Potency was 4.09 µM (active) and 6.61 µM (active).
